Among all 360,000 compounds or so, about 11,000 (3.1%) were called active. Another 4% or so got no clear call; they are omitted. Calls come from the whole dose curve; as a rule, active = well fitted inhibition curve with a large enough effect; inconclusive = small, poorly fitted or top-dose-only effect; inactive = no such curve, though single readings can be large or run the other way. The full list was thinned out, with actives kept by preference.
% is set by controls: 0 for no effect and ±100 for the full control effect; potency is the fitted concentration of half-maximal effect.

The target in the assay is Schistosoma mansoni thioredoxin glutathione reductase (TGR) (UniProt Q962Y6). The assay is described as follows: qHTS Assay for the Inhibitors of Schistosoma Mansoni Peroxiredoxins. Note: nearly all actives have a fitted effect of over 60% in size. The following applies: purified TGR, DTNB reduction, TNB absorbance 405 nm; series mostly up to 114 µM; activity change, negative = inhibition: at the top concentration. The method in brief:
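Kinetic colorimetric format: TGR-catalysed, NADPH-driven DTNB reduction monitored via TNB absorbance. Enzyme dispensed at 20 nM; compound exposure 15 min at room temperature before reaction start.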
Turning to `O=C(CSc1nc2c(c(=O)[nH]1)CN(Cc1ccc3c(c1)OCO3)CC2)Nc1cc(F)ccc1F`, the “activity change, negative = inhibition” value is -9.35% (inactive). On the same count and under the same terms, next, `O=C(NC(=S)Nc1cc(C(F)(F)F)ccc1N1CCOCC1)c1ccc(-c2cccc(Cl)c2)o1`: -12.5% (inactive); `Cc1ccc(CNC(=O)Cn2c(=O)ccc3cc(S(=O)(=O)N4CCCC4)ccc32)cc1`: -0.446% (inactive); `COc1ccc(-c2nc(Cn3c(=O)cc(C)c4c(C)nn(-c5ccccc5)c43)c(C)o2)cc1OC`: 5.92% (inactive).

In the case of `C=CCn1c(SCC(=O)Nc2ccc(NC(C)=O)cc2)nc2sc(C)c(C)c2c1=O`, the “activity change, negative = inhibition” value is -18% (inactive). Consider `CCOC(=O)c1cc2c(=O)n3ccccc3nc2n(CCCOC)c1=NC(=O)C(C)(C)Oc1ccc(Cl)cc1`, for which the “activity change, negative = inhibition” value is 9.19% (inactive). Take `O=C(C1=C[C@H](c2coc3ccccc3c2=O)C[C@H](OCc2ccc(CO)cc2)O1)N1CCN(Cc2ccccc2)CC1`: the “activity change, negative = inhibition” value is -28.2% (inactive). In the case of `COc1ccccc1-c1cc(C(F)(F)F)nc(S(=O)(=O)CCCC(=O)Nc2ccc(F)cc2F)n1`, the “activity change, negative = inhibition” value is -34.2% (inactive). With `Cc1ccc(Cl)cc1N(C)C(=O)C1CCCN(c2ncnc3onc(-c4ccc(F)cc4)c23)C1` (stereo not drawn), the “activity change, negative = inhibition” value is 6.45% (inactive). Take `CCOC(=O)N1CCc2c(sc3c2c(=O)n(Cc2ccccc2)c(=O)n3CC(=O)Nc2cccc(C)c2)C1`: the “activity change, negative = inhibition” value is -0.288% (inactive). With `CN(C)CC1CCCCC1=O` (stereo not drawn), the Potency was 11.2 µM (active).

As for `Cn1cnc([N+](=O)[O-])c1Nc1ccccc1O`, the “activity change, negative = inhibition” value was -2.08% (inactive). With `COc1cc(/C=C2/C(=O)NN(c3ccc(F)cc3)C2=O)cc([N+](=O)[O-])c1O`, the “activity change, negative = inhibition” value was -12.7% (inactive). Still for that read-out and setting: the value for `Cc1nnsc1S(=O)(=O)Cc1ccccc1Cl` was -2.4% (inactive). On to `O=C(NCc1ccco1)/C(=C/c1ccco1)NC(=O)c1ccccc1`, for which the Potency is 39.8 µM (active). `COc1ccc(C2C3=C(CCCC3=O)N(CC(=O)O)C3=C2C(=O)CCC3)cc1`: the “activity change, negative = inhibition” value was -24.2% (inactive). `COc1ccc(OC)c(NC(=O)Cc2cccs2)c1`: the “activity change, negative = inhibition” value was 14.7% (inactive). For the molecule `CC1CCC(N2CC(=O)N(CCC3=CCCCC3)C(c3ccc(F)cc3)C2=O)CC1` (stereo not drawn), the “activity change, negative = inhibition” value was 5.07% (inactive). As to `COc1cc(Cl)c(C)cc1NC(=O)CSc1nnc(-c2cccnc2)n1Cc1ccco1`, the Potency was 44.7 µM (active).

With `CCOC(=O)COc1cc(OCC(=O)OCC)c2c(=O)cc(-c3ccccc3)oc2c1`, the “activity change, negative = inhibition” value was -8.08% (inactive). On to `Cc1nnc(NCc2ccccc2)c2c1nnn2Cc1ccc(F)cc1`, for which the “activity change, negative = inhibition” value is 5.94% (inactive). Turning to `CC1Cc2cc(S(=O)(=O)CCC(=O)Nc3ccc(F)c(Cl)c3)ccc2N1C(=O)C1CC1` (stereo not drawn), the “activity change, negative = inhibition” value was 1.79% (inactive). Take `Cc1ccc(COC(=O)CN2C(=O)NC3(CCCC3)C2=O)cc1`: the “activity change, negative = inhibition” value was -26.1% (inactive).

Consider `Cc1cccc(N2CCN(C(=O)CCn3c(=O)c4cccn4c4cccnc43)CC2C)c1` (stereo not drawn), for which the “activity change, negative = inhibition” value is -0.636% (inactive). Consider `CCOC(=O)NNC(=O)c1ccc(Cl)cc1`, for which the “activity change, negative = inhibition” value is 9.66% (inactive). As for `O=S(=O)(Nc1ccc2nc(-c3ccco3)[nH]c2c1)c1ccccc1`, the Potency was 10 µM (active). In the case of `CCOC(=O)c1c(C)oc2nc(C)nc(N3CCN(c4ccc(OC)cc4)CC3)c12`, the “activity change, negative = inhibition” value is 0.844% (inactive). As to `COc1cc(Cl)c(NC(=O)CC(C)S(=O)(=O)c2cc3c(cc2C)NC(=O)CO3)c(OC)c1` (stereo not drawn), the “activity change, negative = inhibition” value was -4.41% (inactive). As to `Cc1ccc(NC(=O)CCCNC(=O)c2ccc(Cl)cc2)cc1S(=O)(=O)N1CCCCC1`, the “activity change, negative = inhibition” value is -0.386% (inactive).

On to `CCn1cc2nc(SCc3ccccc3Cl)n(CCc3ccccc3)c(=O)c2n1`, for which the “activity change, negative = inhibition” value is 9.93% (inactive). `O=C(c1ccco1)n1nc(-c2ccc(Cl)cc2)nc1NCc1ccccc1`: the “activity change, negative = inhibition” value was -1.85% (inactive). Consider `Cc1cc(C)cc(NC(=O)CSc2nc(=O)n(CCN3CCOCC3)c3c2CCC3)c1`, for which the “activity change, negative = inhibition” value was 8.04% (inactive). In the case of `CSc1ccccc1NC(=O)CCS(=O)(=O)c1nc(-c2cccs2)cc(C(F)(F)F)n1`, the Potency was 12.6 µM (active). For `Cc1ccc(NC(=O)c2nc(S(=O)(=O)Cc3cccc(C)c3)ncc2Cl)cc1`, the Potency is 12.6 µM (active). In the case of `Nc1ccccc1SC(C[N+](=O)[O-])c1ccccc1` (stereo not drawn), the Potency is 17.8 µM (active). Consider `COc1cccc(NC(=O)CSC2=Nc3ccccc3C3=NC(CC(=O)NC4CCCCC4)C(=O)N23)c1` (stereo not drawn), for which the “activity change, negative = inhibition” value was 3.31% (inactive). `O=C(Nc1ccc(Cl)cc1)c1cccc(OC(=S)N2CCOCC2)c1`: the “activity change, negative = inhibition” value was 6.44% (inactive). In the case of `COc1ccc(C(=O)C[n+]2ccc(C)cc2)cc1`, the “activity change, negative = inhibition” value was 3.8% (inactive).

Consider `Cc1ccc(SC(CC(=O)c2ccc(C(C)(C)C)cc2)C(=O)O)cc1` (stereo not drawn), for which the Potency is 2 µM (active). As to `Cc1cccc(NC(=O)Cn2c(=O)n(CCC(C)C)c(=O)c3cccnc32)c1`, the “activity change, negative = inhibition” value was -5.21% (inactive). For the molecule `Cc1cc(C)cc(OCC(=O)Nc2nc(-c3ccc(F)cc3)ns2)c1`, the “activity change, negative = inhibition” value is 6.53% (inactive). As to `C=CCn1c(SCc2c(C)noc2C)nc2sc3c(c2c1=O)CCC(C)C3` (stereo not drawn), the “activity change, negative = inhibition” value was 5.66% (inactive). Consider `COc1ccc(-c2noc(CSc3nc(C)cc(=O)[nH]3)n2)cc1OC`, for which the “activity change, negative = inhibition” value was -0.744% (inactive).

With `O=C(CCc1nc(CN2CCN(S(=O)(=O)c3ccc(Br)cc3)CC2)no1)N1CCCCC1`, the “activity change, negative = inhibition” value is 1.39% (inactive). In the case of `COc1ccccc1OCC(=O)Nc1ccccc1C(=O)NC1CC1`, the “activity change, negative = inhibition” value was -1.12% (inactive). As to `Nc1nc(SCC(=O)Nc2ccc(Cl)c([N+](=O)[O-])c2)n[nH]1`, the “activity change, negative = inhibition” value is -2.15% (inactive).

Turning to `Cc1ccc(-c2noc(-c3nnn(-c4cccc(C(F)(F)F)c4)c3N)n2)cc1`, the “activity change, negative = inhibition” value is 7.72% (inactive). `COc1ccc(CNc2nc(-c3ccccc3)nn2C(=O)c2ccccc2OC)cc1`: the “activity change, negative = inhibition” value was 21.4% (inactive). Regarding `COc1ccccc1C(=O)N/C(=C/c1ccco1)C(=O)Nc1ccc(C(=O)O)cc1`, the Potency was 50.1 µM (active). With `CC(C)CNC(=S)NC(=O)c1ccc(Cl)cc1`, the Potency was 50.1 µM (active). Consider `Cc1ccc2cccc(NC(=O)c3cccc4ccccc34)c2n1`, for which the “activity change, negative = inhibition” value was -0.566% (inactive). As for `COc1cccc(C(=O)Nc2ccc(-c3cc(C(F)(F)F)nn3-c3ccccc3)cc2)c1`, the “activity change, negative = inhibition” value is 14.5% (inactive). Consider `O=C(NNC(=O)c1ccco1)Nc1ccccc1`, for which the “activity change, negative = inhibition” value is 4.12% (inactive). `CCO[C@@H]1OC(C(N)=O)=C[C@H](c2ccc(Br)cc2)[C@H]1CCCO`: the “activity change, negative = inhibition” value is 2.27% (inactive).

Consider `COc1cccc(C(=O)NCC(=O)OCc2cc(=O)n3ccsc3n2)c1`, for which the “activity change, negative = inhibition” value is -12.5% (inactive). The same measure, in the same setting: next, `O=C(CCNS(=O)(=O)c1ccccc1C(F)(F)F)NCc1ccc2c(c1)OCO2`: -10.5% (inactive). Regarding `O=C(NNC(=S)Nc1ccc(Br)cc1Cl)c1ccco1`, the “activity change, negative = inhibition” value was -15.5% (inactive). As for `CCCC(NS(=O)(=O)c1ccc(OC)cc1)C(=O)O` (stereo not drawn), the “activity change, negative = inhibition” value was 1.05% (inactive). Take `CCOC(=O)CN1C(C(=O)c2ccccc2)=C(OC(=O)C(C)(C)C)c2ccccc2S1(=O)=O`: the “activity change, negative = inhibition” value is 0.561% (inactive). Turning to `Cc1nnc(N2CCC(C(=O)Nc3ccc(F)cc3)CC2)c2nn(-c3ccc(Cl)cc3)c(C)c12`, the “activity change, negative = inhibition” value was 0.308% (inactive). Regarding `Cc1ccc(Oc2c(C(F)(F)F)oc3c(CN4CCCCC4)c(O)ccc3c2=O)cc1`, the “activity change, negative = inhibition” value is -1.67% (inactive). Take `O=C(NCC(c1ccc2c(c1)OCO2)N1CCN(c2ccccc2)CC1)C(=O)Nc1ccccc1F` (stereo not drawn): the “activity change, negative = inhibition” value was 5.99% (inactive). In the case of `NC(=O)c1c(NC(=O)CSc2nnc(-c3ccco3)n2N)sc2c1CCCC2`, the Potency is 11.2 µM (active).

These data come from PubChem BioAssay AID485364 (National Center for Advancing Translational Sciences (NCATS), 2010).
